The values below come from PubChem BioAssay AID720517 (National Center for Advancing Translational Sciences (NCATS), 2013).

Inconclusive results are not listed. A number with no mark means an inactive call. Calls follow the shape of the dose curve; as a rule, active = well fitted activation curve with a large enough effect; inconclusive = small, poorly fitted or top-dose-only effect; inactive = flat fitted curve, though single readings scatter.

The nature of the experiment: qHTS for Inhibitors of Cell Surface uPA Generation: FP59 Counterscreen for Cherry-picked Compounds. Also: 0% is about no effect. The settings on record: FP59 anthrax toxin cytotoxicity counterscreen, cells; series mostly up to 115 µM; activity (protection from FP59): at the top concentration.
For the compound `Cc1nn(C)c(C)c1S(=O)(=O)N1CCC(C(=O)NC2CCCCCC2)CC1`, the “activity (protection from FP59)” value is -1.25%.
The figure for `CCc1nc(SCC(N)=O)c2c(=O)n(C)c(=O)n(C)c2n1` is -1.48%.
The figure for `COc1ccc(NS(=O)(=O)c2c(C)n(C)c(=O)n(C)c2=O)cc1OC` is -1.51%.
As for `CCOc1ccc(C2(C)CC(=O)N(C)C2=O)cc1` (stereo not drawn), the figure is -1.63%; as for `Cc1ccnc(NC(=O)CCNS(=O)(=O)c2ccc(C)c(C)c2)c1`, -1.33%.
For `C=CCn1c(SCc2ccc(C(=O)NCCO)cc2)nc2ccccc2c1=O`, the “activity (protection from FP59)” value is -1.12%.
As for `C/C(=N\NC(=S)NC(C)C)c1ccc(Cl)s1`, the figure is 0.058%.
As for `N#Cc1ccccc1Sc1ccccc1C(=O)Nc1ccc(Br)cc1`, the figure is 5.57%; as for `COc1ccc(Cc2nnc(NC(=O)Nc3ccc(F)cc3)s2)cc1`, -0.209%; as for `CCCCn1c(=NC(=O)c2ccco2)c(C(=O)OCC)cc2c(=O)n3cccc(C)c3nc21`, 10.2%.
As for `CCN(C(=O)c1c(C)noc1C)c1c(N)n(Cc2ccccc2)c(=O)[nH]c1=O`, the figure is -1.27%; as for `O=C(Cc1ccccc1)Nc1ccc(NC(=O)c2ccccc2)c(Cl)c1`, -1.32%; as for `CC(=O)n1cc(/C=N/NC(=O)c2ccc([N+](=O)[O-])cc2)c2ccccc21`, -1.52%.
Consider `COCCNS(=O)(=O)c1cc(OC)c(C)cc1C`, for which the “activity (protection from FP59)” value is -1.25%.
As for `O=C(CCCC(=O)N(c1cccc(F)c1)C(C(=O)NC1CCCC1)c1ccc(O)cc1)Nc1ccccn1` (stereo not drawn), the figure is -1.23%.
With `CN(C)S(=O)(=O)c1cccc(C(=O)OCC(=O)NCc2ccc3c(c2)OCO3)c1`, the “activity (protection from FP59)” value is -1.44%.
As for `CC1Cc2nc(SCC(=O)Nc3ccc4c(c3)OCO4)n(-c3ccc(F)cc3)c(=O)c2S1` (stereo not drawn), the figure is -1.41%; as for `COC(=O)COc1cc2ccccc2cc1C(=O)Nc1ccccc1`, -1.27%; as for `Cc1ccc(S(=O)(=O)N(C)c2ccc(OC(=O)c3ccc(=O)[nH]c3)cc2)cc1`, -1.51%.
The figure for `COc1ccc(CC(=O)NNS(=O)(=O)c2ccccc2[N+](=O)[O-])cc1OC` is -1.49%.
Take `COc1ccccc1CNC(=O)CCCn1nc(C)c2c(C)n(-c3ccccc3)nc2c1=O`: the “activity (protection from FP59)” value is -1.42%.
The figure for `Cc1nc(NC(=O)COC(=O)CCc2ccccc2)c(Cl)cc1Cl` is -0.548%; for `COc1ccc(C(C)=O)cc1CSC(=N)N` it is 0.0633%.
